Rows were chosen to be rich in hits. Some 5.8% of all compounds tested hit in one or more screens of this group.
KB-V1 cytotox: kills drug-selected multidrug resistant KB-V1 cells; KB-V1 MDR cells viability, CellTiter-Glo, 72 h; Potency, µM (doses to about 46.1 µM), most hits filed as cytotoxic; hit rate 3.4% among 400,000; AID 1347076; also: % is scaled to controls: 0 for no effect and ±100 for the full control effect; nearly all actives have a fitted effect of over 60% in size
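Readout: CellTiter-Glo luminescence, 10 min after addition. Cells: KB-V1 MDR subline, 72 h at 37 degrees C with compound. Analysis: corrected, normalized data fitted to concentration-effect curves.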
KB-3-1 tox: kills parental KB-3-1 adenocarcinoma cells. AID 1347075. KB-3-1 viability, CellTiter-Glo ATP luminescence, 72 h. Potency, µM (doses to about 46.1 µM), most hits filed as cytotoxic. hit rate 1.4% among 400,000; also: % is scaled to controls: 0 for no effect and ±100 for the full control effect; nearly all actives have a fitted effect of over 60% in size
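Cells are dispensed, compounds pinned in, plates held at 37 °C for 72 h, then CellTiter-Glo is added and luminescence read after 10 minutes. Cell line: parental KB-3-1 in phenol-red-free DMEM, 10% FBS.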
MCF10A rerep: induces DNA re-replication in MCF 10a normal breast cells | MCF 10A DNA re-replication, Hoechst nuclear intensity, 48 h | Potency, µM (doses to about 46.1 µM), for the others: top-dose activity, positive = re-replication, actives largely listed as activators | hit rate 2.9% among 350,000; also: % of control where 0% means no effect; nearly all actives have a fitted effect of over 50% in size
SW480 rerep: induces DNA re-replication in SW480 colon adenocarcinoma cells. SW480 DNA re-replication, Hoechst DNA content imaging, 48 h. Potency, µM (titrated, usually from 46.1 µM), without a hit: at the highest dose re-replication activation, usual class: activators. hit rate 1.8% among 340,000. AID 624297; also: % of control where 0% means no effect; nearly all actives have a fitted effect of over 55% in size
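SW480 cells exposed to compounds for 48 hr at 37 C, 5% CO2, then Hoechst-stained 40 min. Nuclear DNA content imaged by fluorescence scanning (405 nm excitation, 500-530 nm emission); re-replication scored as increased high-intensity nuclei.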
ALOX12 inh: blocks human arachidonate 12S-lipoxygenase. P18054. purified 12hLO, xylenol orange hydroperoxide absorbance. Potency, µM (highest dose often 108 µM), inactives show top-dose activity change, negative = inhibition, usual class: inhibitors. hit rate 1.1% among 580,000; also: % is scaled to controls: 0 for no effect and ±100 for the full control effect
Target sequence (P18054 whole entry, looked up): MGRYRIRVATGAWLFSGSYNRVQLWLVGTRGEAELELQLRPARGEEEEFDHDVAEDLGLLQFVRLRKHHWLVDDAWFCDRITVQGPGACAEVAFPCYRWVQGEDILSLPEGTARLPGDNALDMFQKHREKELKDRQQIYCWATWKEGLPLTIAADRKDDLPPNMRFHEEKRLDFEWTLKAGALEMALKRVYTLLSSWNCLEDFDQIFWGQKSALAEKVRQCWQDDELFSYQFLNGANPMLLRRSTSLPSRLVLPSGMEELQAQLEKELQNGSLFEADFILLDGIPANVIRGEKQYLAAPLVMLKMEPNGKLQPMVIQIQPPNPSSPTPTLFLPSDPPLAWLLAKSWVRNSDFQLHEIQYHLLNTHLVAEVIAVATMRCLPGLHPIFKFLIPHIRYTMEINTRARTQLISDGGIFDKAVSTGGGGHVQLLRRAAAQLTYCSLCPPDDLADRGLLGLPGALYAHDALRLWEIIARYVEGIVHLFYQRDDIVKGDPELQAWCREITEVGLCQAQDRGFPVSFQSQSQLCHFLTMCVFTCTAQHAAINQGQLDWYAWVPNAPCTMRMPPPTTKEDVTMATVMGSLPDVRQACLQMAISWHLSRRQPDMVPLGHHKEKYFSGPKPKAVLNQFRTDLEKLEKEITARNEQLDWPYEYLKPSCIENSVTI
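Hydroperoxide product was detected by ferrous iron/xylenol orange as the 573 to 405 nm absorbance ratio. Arachidonic acid at 40 uM (final) was turned over for 30 min at room temperature by 150 nM human 12hLO, pH 7.0 Hepes buffer, after 15 min compound preincubation.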
PINK1 modulator: modulators of PINK1 expression; hit rate 0.2% among 410,000; Potency, µM (highest dose often 76.6 µM), inactives show top-dose activation (PINK1 increase), most hits filed as activators; PINK1 immunofluorescence, high-content cytometry, 24 h; AID 624263; active = well fitted activation curve with a large enough effect; inconclusive = small, poorly fitted or top-dose-only effect; cell line not stated here; also: % of control where 0% means no effect; nearly all actives have a fitted effect of over 65% in size
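Stable cell line, 250 cells/well, 12 h attachment; compounds pinned at 5 concentrations, 24 h; CCCP control. Fixed with nuclear dye, primary antibodies 12 h at 10 degrees C, secondary plus cell stain; laser-scanning cytometer read.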
* = called active by the depositor; i = inactive; ? = inconclusive; nt = no result given; [ ] = dose if it differs, or a comment. Unless noted, calls follow the shape of the dose curve; as a rule, active = well fitted curve in the direction sought with a large enough effect; inconclusive = small, poorly fitted or top-dose-only effect, or another doubt; inactive = no such curve, though single readings can be large; an effect the other way counts as inactive or inconclusive. Potency is read from the fitted curve at half-maximal effect.

SMILES | KB-V1 cytotox | KB-3-1 tox | MCF10A rerep | SW480 rerep | ALOX12 inh | PINK1 modulator
COc1cc(/C=N/N2C(=O)CSC2=S)cc(Br)c1O | ? | ? | 1.8% | -7.6% | ? | -1.2%
CC(Oc1cccc(Br)c1)C(=O)NNC(=O)c1ccc2c(c1)NC(=O)CCS2 (stereo unspecified) | nt | nt | nt | nt | 44.7µM* | nt
Cc1nc2ccccc2c(C)c1CC(=O)NCCc1ccccc1F | nt | nt | nt | nt | 17.8µM* | nt
Cc1ccc(C)c(OCCC(=O)OCC(=O)NCCNC(=O)COC(=O)CCOc2cc(C)ccc2C)c1 | i | i | -4.7% | -1.7% | 8.3% | 8.6%
O=c1c2ccccc2oc2cc(C#CC3(O)CCCCC3)ccc12 | i | i | 20.6µM* | 2.6% | 2.2% | 1.9%
Cc1ccc2nc(-c3ccco3)c(CC3CCCCC3)n2c1 | i | i | nt | nt | nt | 3.2%
CCc1cccc2c(N=O)c(O)[nH]c12 | 16.4µM* | ? | 2.8% | -4.9% | -11.1% | -2.8%
CCC1=C[C@@H]2CN(C1)Cc1c([nH]c3ccccc13)[C@@](C(=O)OC)(c1cc3c(cc1OC)N(C)[C@H]1[C@@](O)(C(=O)OC)[C@H](OC(C)=O)[C@]4(CC)C=CCN5CC[C@]31[C@@H]54)C2 | ? | 0.0291µM* | nt | nt | nt | 3.2%
O=C(Nc1ccccc1)NN(C(=O)CCl)c1ccccc1 | ? | 23.1µM* | 8.2µM* | 5.8µM* | -7.6% | -1.0%
Cc1cc2c(cc1C)CSC(c1ccc(O)cc1)SC2 | i | i | -1.3% | 1.6% | 6.8% | ?
Cc1cc(C)cc(Cn2ncc(Cl)c(Cl)c2=O)c1 | 23.1µM* | ? | 3.66µM* | 3.66µM* | -20.5% | -5.0%
CCn1c2ccccc2c2cc(NC(=O)COc3ccc(OC)cc3)ccc21 | i | i | 0.2% | -11.5% | 4.8% | 1.6%
COc1ccc(-c2csc(NC3CCCCC3)n2)c(OC)c1 | i | i | ? | -11.3% | ? | 5.2%
COc1cccc(CCC(=O)N2CCCCCC2CN2CCC(OC)CC2)c1 (stereo unspecified) | nt | nt | nt | nt | 0.9% | nt
CCc1ccccc1NS(=O)(=O)c1ccc(-c2cnc(C3CC3)o2)cc1 | nt | nt | nt | nt | 5.6% | nt
Cc1nn2c(N3CCN(C(=O)c4ccco4)CC3)cc(C(C)(C)C)nc2c1-c1ccccc1 | 18.4µM* | ? | -3.4% | -5.8% | 135.2% | 4.4%
O=C(c1ccccc1)N1CCN(CC2CC=CCC2)CC1 (stereo unspecified) | i | i | -177.1%[0.0737 µM] | 2.8% | ? | -2.6%
COC(=O)c1c(C)[nH]c(C(=O)OC(C)C(=O)NC2CC2)c1C (stereo unspecified) | nt | nt | nt | nt | 25.9% | nt
C=CCn1c(SCC(=O)Nc2cccnc2Cl)nnc1-c1ccccc1F | ? | i | 19.7% | -0.8% | -20.2% | -1.3%
Cc1cc(C)nc(NN2C(=O)/C(=C/c3ccccc3)SC2=S)n1 | i | i | ? | -5.4% | -5.2% | 10µM*
C=CCNC(=S)N/N=C/c1ccc(-c2ccc(Cl)cc2Cl)o1 | i | i | 13µM* | 16.4µM* | ? | 4.9%
COc1ccc(CN(C)C(=O)c2cc(-c3ccccc3)nc3ccc(C)cc23)c(OC)c1 | ? | 18.4µM* | nt | nt | 10.9% | -0.5%
Cc1ccc(Nc2nnc(Cc3ccccc3)c(=O)[nH]2)cc1Cl | nt | nt | nt | nt | 0.1% | nt
CCNS(=O)(=O)c1ccc(C(=O)OCc2cc(=O)oc3cc(OC)ccc23)cc1 | i | i | 14.6µM* | ? | -11.5% | 7.4%
Cc1ccc(Nc2sc(C(=O)c3ccccc3)c(N)c2C(=O)Nc2ccc(Cl)cc2)cc1 | i | ? | nt | nt | ? | 39.8µM*
SMILES | KB-V1 cytotox | KB-3-1 tox | MCF10A rerep | SW480 rerep | ALOX12 inh | PINK1 modulator
CN(C)S(=O)(=O)N(CC(=O)Nc1ccc(C(F)(F)F)cc1)c1ccccc1 | i | i | nt | nt | -23.7% | 0.8%
Cc1ccc(C(=O)Nc2nc(C(N)Cc3ccc(C(F)(F)F)cc3)cs2)cc1 (stereo unspecified) | i | i | nt | nt | 9.6% | 1.9%
O=C(c1cccc(Cl)c1)c1nn(-c2ccccc2)c(=O)cc1C(F)(F)F | 23.1µM* | ? | -6.3% | -5.0% | ? | 0.3%
CCOc1ccc(Nc2oc(-c3ccc(Cl)cc3)nc2C#N)cc1 | ? | ? | 20.6µM* | ? | ? | 3.9%
Cc1cc(C)cc(C(=O)N2CCCN(c3cc(-c4ccc(Cl)cc4)[nH]n3)CC2)c1 | nt | nt | nt | nt | 32.5% | nt
Cc1ccc(S(=O)(=O)CCC(=O)c2ccc(O)cc2O)cc1 | i | ? | 18.4µM* | ? | ? | 7.6%
Cc1oc(-c2cccs2)nc1CC(=O)NCc1ccc(CN2CCC(C)CC2)cc1 | nt | nt | nt | nt | -6.4% | nt
COc1cccc([S+](=O)([O-])N2CCC3(C2)C(=O)N(Cc2ccccc2)c2ccccc23)c1 (stereo unspecified) | nt | nt | nt | nt | 22.8% | nt
CCN(CC)S(=O)(=O)c1ccc2oc(C(=O)N3CCc4ccccc4C3)c(C)c2c1 | 9.2µM* | ? | 19.5% | -2.4% | nt | 1.1%
COc1ccc(Nc2oc(-c3ccc(Cl)cc3)nc2C#N)cc1 | ? | 4.61µM* | 16.4µM* | ? | ? | 5.2%
Cc1cc(Cl)c(S(=O)(=O)N2CCSCC2)cc1OCC(=O)NC1CCCCC1 | 3.66µM* | ? | ? | ? | 9.8% | 0.3%[38.3 µM]
Cc1ccccc1CC(=O)NC1CCCCCC1 | i | i | 8.0% | 0.92µM* | -27.8% | 2.9%
CCCS(=O)(=O)NCC1Cn2cccc2C(=O)N1Cc1ccccc1 (stereo unspecified) | nt | nt | nt | nt | 25.8% | nt
CCOC(=O)c1ccc2[nH]c(C)c(C)c2c1 | i | i | ? | -2.7% | 0.0% | -1.6%
CS(=O)(=O)c1ccc(OCC2(CNS(=O)(=O)c3ccc(Cl)cc3)C[C@@H](O)[C@@H](O)C2)cc1 (stereo partly specified) | nt | nt | nt | nt | 79.4µM* | nt
COc1cc(C(=O)Nc2ccc(S(=O)(=O)NC(C)(C)C)cc2)cc(OC)c1OC | i | i | ? | 1.4% | -14.1% | 1.2%[38.3 µM]
Cc1cc(C)nc(SCCCn2c(=O)[nH]c3ccccc32)n1 | 9.2µM* | i | 0.8% | -4.1% | 0.0% | -1.4%
O=C(NCCc1ccccn1)c1cc(-c2ccc(Cl)c(Cl)c2Cl)nc2ccccc12 | 5.8µM* | ? | 8.0% | -2.2% | -17.5% | 4.0%
O=C(O)COc1cnc2ccccc2n1 | ? | i | -1.6% | -2.5% | 0.8% | -0.2%
Cn1c(=O)c2c(ncn2CCC(=O)Nc2ccc(F)cc2)n(C)c1=O | nt | nt | nt | nt | -37.9% | nt

Screening data: PubChem, National Center for Advancing Translational Sciences (NCATS)
